In all, about 340,000 compounds went through this assay and about 2,100 (0.62%) were called active.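 Rule for the calls: active = first-screen hits whose inhibition reached a set limit at any dose in the follow-up dose series; inconclusive = inhibition above the set first-screen limit but never retested; inactive = the rest.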 These entries were drawn from the full list. Results with a measured potency or affinity are listed apart.
target: Rac GTPase-activating protein 1 (Homo sapiens) (UniProt Q9H0H5); test: MgcRacGAP GTPase-activating activity inhibitors, confirmation, biochemical, ADP Hunter fluorescence, primary and confirmatory (AID 624330); details: MgcRacGAP-stimulated Rac1 GTP hydrolysis, at 30 µM, stronger effect = higher value, GST-tagged Rac1 F28L mutant substrate;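 note: fluorescence reports GDP produced by GAP-driven GTP hydrolysis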
Sequence (Q9H0H5 whole entry, looked up): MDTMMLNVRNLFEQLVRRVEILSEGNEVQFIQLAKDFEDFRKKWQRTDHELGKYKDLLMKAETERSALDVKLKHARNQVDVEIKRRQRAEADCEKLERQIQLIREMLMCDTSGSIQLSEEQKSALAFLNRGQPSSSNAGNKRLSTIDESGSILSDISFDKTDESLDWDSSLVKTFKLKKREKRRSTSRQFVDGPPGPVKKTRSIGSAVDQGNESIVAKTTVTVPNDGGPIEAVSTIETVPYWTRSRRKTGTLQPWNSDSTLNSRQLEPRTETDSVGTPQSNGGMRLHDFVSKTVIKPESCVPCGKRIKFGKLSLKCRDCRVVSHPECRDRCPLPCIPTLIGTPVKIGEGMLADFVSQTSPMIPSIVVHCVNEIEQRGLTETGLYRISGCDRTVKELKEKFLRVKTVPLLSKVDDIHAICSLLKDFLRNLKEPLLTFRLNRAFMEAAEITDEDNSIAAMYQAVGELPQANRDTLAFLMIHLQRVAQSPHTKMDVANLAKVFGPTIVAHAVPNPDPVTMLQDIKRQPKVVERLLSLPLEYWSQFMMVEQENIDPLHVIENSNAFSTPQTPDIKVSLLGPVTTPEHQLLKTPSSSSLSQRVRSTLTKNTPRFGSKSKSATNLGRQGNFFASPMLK

inhibition, inactive:
CCOc1ccc(CNC(=O)c2ccc3c(c2)N(CC)CCS3)cc1 14%
Nc1ccc(Nc2ccccc2N)cc1 24.3%
O=C(O)c1ccccc1Nc1cccc(C(F)(F)F)c1 8.9%
Nc1cc(C(=O)O)ccc1Nc1ccccc1 25.7%
Nc1cccc(Nc2ccccc2)c1 8.97%
c1ccc(Nc2cccc3c(Nc4ccccc4)cccc23)cc1 8.14%
Nc1cc(C(F)(F)F)ccc1Nc1ccccc1 6.27%
CCOc1cc(N2CCOCC2)c(OCC)cc1NC(=O)COC(=O)c1ccc(Cl)nc1 1.55%
O=C(Nc1cccc(-c2csc(Nc3ccc(Cl)cc3)n2)c1)c1ccccc1 2.45%
N#Cc1c(-c2ccccc2)cc(C2CC2)nc1SCC(=O)O 12.8%
COc1ccc(OC)c(/C=N/Nc2nncn2/N=C/c2cc(OC)ccc2OC)c1 6.03%
COc1ccc(/C=N/Nc2nn3cnnc3c3ccccc23)cc1 13.1%
Oc1cccc(/C=N/Nc2nn3cnnc3c3ccccc23)c1 24.6%
COc1cc(/C=N\Nc2nncn2N)ccc1OC(C)=O -4.26%
COc1cccc(/C=N/Nc2nn3cnnc3c3ccccc23)c1 19.3%
COc1cccc(/C=N/Nc2nn3cnnc3c3ccccc23)c1O 7.65%
CC(C)Cn1c(=O)c(-[n+]2ccccc2)c([O-])c2ccccc21 12.6%
O=C(OCc1ccccc1)N1CCC2CC1c1cc(Cl)ccc12 (stereo not drawn) 2.05%
Cc1nn(-c2ncc(C(F)(F)F)cc2Cl)c(=O)n1-c1ccccc1Cl 5.45%
CCCS(=O)(=O)NCc1cn2cccc(C)c2n1 4.87%
CC(=O)N1CCN(c2ccc([N+](=O)[O-])c(NCC3CCCO3)c2)CC1 (stereo not drawn) 7.45%
COc1cc(C(=O)OCn2nnc3ccccc3c2=O)cc(OC)c1OC 5.8%
COc1ccc(NC(=O)c2noc3c2CCC3)cc1 14.6%
COc1ccc(C2C3=C(CC(C)(C)CC3=O)Oc3ncn4nc(-c5cccnc5)nc4c32)cc1 (stereo not drawn) 1.38%
O=C(CCCc1c[nH]c2ccccc12)N[C@@H](Cc1c[nH]c2ccccc12)C(=O)O 9.15%
COc1cccc(CNC(=O)C2CCCN(S(C)(=O)=O)C2)c1 (stereo not drawn) -2.27%
CC(C)(C)c1nc2ccc(NS(=O)(=O)c3ccc(F)c(F)c3F)cc2[nH]1 -2.67%
CS(=O)(=O)Nc1ccc(C(=O)Nc2ccccc2Sc2ccccc2)cc1 9.8%
Cc1nc(CN(C)Cc2nc(Cc3cccc(F)c3)no2)cs1 5.6%
O=S(=O)(NC(=NC1CCCCC1)c1ccccc1)c1ccccc1 4.1%
COc1ccc(NC2CCCN(C(=O)CCc3cccc(Cl)c3)C2)cc1 (stereo not drawn) -4.43%
Cc1ccc(NC2CCCN(C(=O)CCc3scnc3C)C2)cc1C (stereo not drawn) 10.7%
CC(C)c1ccc(NC2CCCN(C(=O)CCc3cn[nH]c3)C2)cc1 (stereo not drawn) 11.8%
Cc1ncsc1CCC(=O)N1CCCC(Nc2ccc(C(C)C)cc2)C1 (stereo not drawn) 5.76%
COc1ccc(CCC(=O)N2CCCC(Nc3ccccc3)C2)cc1OC (stereo not drawn) 3.2%
COc1ccc(CCC(=O)N2CCCC(Nc3ccc(OC)cc3)C2)cc1 (stereo not drawn) -28.9%
Cc1ccc(NC2CCCN(C(=O)CCc3cn[nH]c3)C2)cc1C (stereo not drawn) 14.1%
O=C(CCc1ccccc1)N1CCCC(Nc2ccc(F)cc2)C1 (stereo not drawn) 5.33%
Cc1ccc(NC(=O)C2CCCN(C(=O)NCc3ccccc3)C2)c(C)c1 (stereo not drawn) 5.67%
CCOC(=O)CCCn1c(C)nc(=O)c(-c2ccccc2)c1C -2.8%
CCCCCCC(=O)OCC(=O)c1ccc2c(c1)NC(=O)CO2 4%
COc1ccccc1NC(=S)N(CCN(C)C)C(C)c1ccncc1 (stereo not drawn) 4.01%
O=S1(=O)N[C@@H](CC2CCCCC2)COc2cc(Br)ccc21 6.23%
COCC(=O)Nc1cc(C)cn(Cc2cccc(C(F)(F)F)c2)c1=O 3.75%
COc1ccc(CCNC(=O)c2[nH]c(C)c(C(C)=O)c2C)cc1 2.68%
CN(c1ccccc1)S(=O)(=O)c1cccc(NC(=O)CSc2ncn[nH]2)c1 5.76%
Cc1cc(Cl)ccc1OCC(=O)NCc1ccncc1 5.06%
O=C(c1ccccc1-c1ncc[nH]1)N1CCCC(Nc2ccc(F)cc2)C1 (stereo not drawn) 2.49%
CC(C)c1ccc(NC2CCCN(C(=O)c3ccccc3-c3ncc[nH]3)C2)cc1 (stereo not drawn) 8.99%
COc1ccc(NC2CCCN(C(=O)c3ccc(OC)cc3OC)C2)cc1 (stereo not drawn) -1.47%
COc1ccc(OC)c(C(=O)N2CCCC(Nc3ccc(F)cc3)C2)c1 (stereo not drawn) 12.4%
CC1CN(C(=O)CCNC(=O)c2ccc(Br)cc2)CC(C)O1 (stereo not drawn) 3.26%
Cc1ccc(OCC(=O)O)c(-n2nc3ccccc3n2)c1 9.25%
Nn1c(-c2cccc(O)c2)nnc1-c1cccc(O)c1 -0.05%
CC(C)CC(=O)NC(=S)Nc1ccc(N2CCN(C(=O)c3cccs3)CC2)cc1 9.14%
COc1cccc(NC(=O)CNCc2ccccc2)c1 1.69%
COC(=O)c1ccc(CNCC(=O)Nc2ccc(C(=O)OC)cc2)cc1 -0.29%
COc1ccc(CCNCC(=O)Nc2ccc(OC(F)(F)F)cc2)cc1OC 28.8%
COc1ccc(CNCC(=O)Nc2cccc(S(N)(=O)=O)c2)cc1 24.6%
CN1CCN(NS(=O)(=O)c2ccc(Cl)s2)CC1 13.4%
CCn1c(SCC(=O)OCc2ccccc2)nc2c1c(=O)n(C)c(=O)n2C -1.89%
CC(=O)Nc1ccc(NC(=O)c2nccnc2C(=O)O)cn1 2.3%
O=C(C(c1ccccc1)C(O)(c1ccccc1)c1ccccc1)N1CCOCC1 (stereo not drawn) -4.45%
